# Bioassay records from PubChem BioAssay.
# Hits are enriched below; roughly 3.3% of the tested compounds scored in any of these assays.
# AmpC no deterg = qHTS Inhibitors of AmpC Beta-Lactamase (assay without detergent) | P00811 | AmpC nitrocefin hydrolysis, absorbance 480 nm, 0.0001% Triton | Potency, µM (highest dose often 57.1 µM), for the others: top-dose activity change, negative = inhibition, most hits filed as inhibitors | actives 0.52% (n = 330,000);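 further: plate controls were no compound for no effect and no enzyme for full effect; nearly all actives have a fitted effect of over 20% in size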
# Target sequence (P00811 whole entry, looked up): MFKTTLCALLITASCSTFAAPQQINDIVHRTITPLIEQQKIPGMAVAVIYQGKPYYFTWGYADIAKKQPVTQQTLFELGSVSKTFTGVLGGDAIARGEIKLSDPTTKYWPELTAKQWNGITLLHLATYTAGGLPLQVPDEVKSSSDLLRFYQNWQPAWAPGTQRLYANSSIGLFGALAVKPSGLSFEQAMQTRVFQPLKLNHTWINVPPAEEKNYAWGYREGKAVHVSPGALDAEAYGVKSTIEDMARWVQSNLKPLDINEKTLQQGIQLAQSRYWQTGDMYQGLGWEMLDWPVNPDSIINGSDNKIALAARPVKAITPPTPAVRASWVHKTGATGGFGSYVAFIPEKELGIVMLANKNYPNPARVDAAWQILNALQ
#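 20 mM phosphate pH 7.0 + 0.01% (detergent screen) or 0.0001% Triton X-100; 5.3 nM AmpC reagent; cpd preinc 15 min RT; nitrocefin (800 uM stock) to start; A480 q20 s × 4 min; Activity was normalised to no-enzyme and no-compound control wells.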
# Sm TGR block = qHTS Assay for the Inhibitors of Schistosoma Mansoni Peroxiredoxins; purified TGR, DTNB reduction, TNB absorbance 405 nm; Potency, µM (highest dose often 114 µM), for the others: at the top dose activity change, negative = inhibition, hits mostly inhibitors; actives 3% (n = 360,000); further: nearly all actives have a fitted effect of over 60% in size
#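 TGR 20 nM + NADPH 100 uM (dispensed conc.), cpd preinc 15 min RT; start with NADPH (500 uM addition) then DTNB (15 mM addition). Kinetic TNB absorbance, 405 nm filter. Four-parameter Hill fit across titration.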
# AmpC detergent = qHTS Inhibitors of AmpC Beta-Lactamase (assay with detergent). AID 485294, 2010. AmpC hydrolysis of nitrocefin, absorbance 480 nm, 0.01% Triton. actives 0.041% (n = 370,000). Potency, µM (titrated, usually from 114 µM), inactives show at the top dose activity change, negative = inhibition, hits mostly inhibitors;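 further: 0% = no-compound wells and -100% = no-enzyme wells; nearly all actives have a fitted effect of over 25% in size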
#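 AmpC (5.3 nM in the dispensed reagent) in 20 mM phosphate pH 7.0 with 0.01% (detergent screen) or 0.0001% Triton X-100 was preincubated with compounds for 15 min at room temperature. Nitrocefin was then added from an 800 uM solution, and hydrolysis was followed at 480 nm.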
# * = called active by the depositor; ? = inconclusive; · = no result given; [ ] = remark or other dose. The call rests on the fitted dose curve; in most records, active means well fitted curve in the direction sought with a large enough effect; inconclusive means small, poorly fitted or top-dose-only effect, or another doubt; inactive means no such curve, though single readings can be large; an effect the other way counts as inactive or inconclusive. Unless noted, on the % scale 0 is the no-effect control and ±100 the full control effect; potency means the concentration at half of the fitted maximal effect.
SMILES,AmpC no deterg,Sm TGR block,AmpC detergent
Cc1ccc(-n2nc(C)c3c(C)cc(=O)n(CC(=O)NC(C)c4ccccc4)c32)cc1 (stereo not drawn),·,1%,10%
Cc1ccccc1Nc1c(N)c(=O)oc2ccccc12,0.32µM*,0%,2%
Cc1cccc(-c2noc(CN(C3CCCCC3)S(=O)(=O)c3ccc(F)cc3)n2)c1,·,1%,3%
Cc1ccc(CNc2ccc3cc(S(=O)(=O)N4CCCCC4)ccc3n2)cc1,·,12%,4%
COc1ccc(CNCc2c(C(=O)O)c(C)n(Cc3ccccc3C)c2C)c(OC)c1,·,-13%,-12%
Cc1ccc(CNC(=O)C2CCN(S(=O)(=O)c3cc(-c4noc(C)n4)ccc3C)CC2)cc1,·,13%,5%
O=C1S/C(=C\C=C\c2ccco2)C(=O)N1c1ccccc1,-43%,45µM*,-12%
O=C(C1CCC(C(=O)N2CCc3ccccc32)CC1)N1CCc2ccccc21 (stereo not drawn),-14%,-6%,-13%
COc1ccc(-c2ccc(CCC(=O)O)n2CC(=O)Nc2cccc(Cl)c2C)cc1,·,-30%,-6%
Cc1ccc(C(=O)Nc2ccc3nc(SCC(=O)N4CCCc5ccccc54)sc3c2)cc1,·,5%,23%
c1ccc(CSc2ccc(-c3ccco3)nn2)cc1,-21%,22µM*,-9%
Cc1ccc(-c2nc(N)n(C(=O)c3ccco3)n2)cc1,-12%,2%,2%
O=C(c1ccc2c(c1)N(Cc1ccccc1)C(=O)c1ccccc1S2(=O)=O)N1CCN(Cc2ccccc2)CC1,·,-10%,-5%
COc1cc(CNc2ccc3c(c2)CCC3)cc(OC)c1O,1%,0.32µM*,-1%
O=C(NCc1ccco1)/C(=C\c1ccco1)NC(=O)c1cccs1,-32%,28µM*,-2%
CCOC(=O)c1c(NC(=O)C(C)OC(=O)c2ccc(NC(=O)CC#N)cc2)sc2c1CCCC2 (stereo not drawn),28µM*,-4%,-13%
Cc1cccc(-c2ccc3ncnc(NCc4cccc(F)c4)c3c2)c1,-35%,-16%,1%
O=C(COC(=O)CCOc1ccccc1)NCc1ccco1,-4%,35µM*,?
O=C(CCn1cccc1)N1CCc2ccccc21,-35%,25µM*,-4%
CCn1cc(C(=O)NCc2ccccc2)c(=O)c2cc(S(=O)(=O)N3CCOCC3)ccc21,·,-13%,2%
CCOc1ccc(NC(=O)CSc2nnc(CC)c(CC)n2)cc1,·,5%,0%
COc1cc(/C=C2\C(=O)NC(=O)N(c3ccccc3)C2=O)cc(OC)c1O,-18%,87%,-9%
O=C(Cn1c(=O)oc2cc(S(=O)(=O)N3CCCCC3)ccc21)Nc1cccc(Cl)c1,·,1%,1%
CCOC(=O)CC1C(=O)NCCN1C(=O)c1cc2c(=O)n3ccccc3nc2s1 (stereo not drawn),-7%,-5%,-6%
CN(Cc1ccccc1)c1nc2c(c(=O)[nH]c(=O)n2C)n1Cc1ccccc1,99%,0%,?
SMILES,AmpC no deterg,Sm TGR block,AmpC detergent
COc1ccc(NCc2cccn2-c2nnc(N3CCOCC3)s2)cc1OC,·,32µM*,1%
CCCCNC(=O)CCn1c(=O)c2cccn2c2cccnc21,·,8%,19%
O=C(OCC(=O)N1CCN(C(=O)c2ccco2)CC1)c1cc(-c2ccc(Cl)c(Cl)c2Cl)nc2ccccc12,18%,0%,?
COc1ccccc1C(CCN(Cc1cccs1)C(C)=O)c1ccco1 (stereo not drawn),40%,13µM*,?
COc1ccc(/C=C/C(=O)Nc2ccc(Cl)c(Cl)c2)cc1,·,0%,0%
O=C(COC(=O)c1ccc([N+](=O)[O-])s1)Nc1ccc(F)cc1,-25%,14µM*,0%
Cc1ccc(-c2cc(C(=O)O)c3cc(Br)ccc3n2)s1,-22%,?,-1%
CS(=O)(=O)Nc1nc2n(n1)C(c1ccccc1)C=C(c1ccc(Br)cc1)N2 (stereo not drawn),-26%,22µM*,1%
Cc1cccc2sc(N(CCN3CCOCC3)C(=O)CCS(=O)(=O)c3ccccc3)nc12,77%,45µM*,0%
CN1C(=O)C(=Cc2ccc(Sc3ccccc3)o2)C(=O)N(C)C1=O,-25%,?,1%
CCCN1CCN(CC2=C(C(=O)OCC)C(c3cccc(OC)c3OC)NC(=O)N2)CC1 (stereo not drawn),·,89µM*,2%
COc1ccc(S(=O)(=O)/N=C2/NC(=O)/C(=C\c3ccco3)S2)cc1,-16%,45µM*,-2%
O=C(O)c1c2c(nc3ccc(S(=O)(=O)N4CCC(C(=O)NC5CCCC5)CC4)cc13)CCCCC2,25µM*,-2%,-14%
S=C(NCCc1ccccc1)Nc1cccc2cnccc12,-17%[11.4 µM],-20%,-11%
Fc1cccc(CN2CCN(Cc3nc(-c4cnccn4)no3)CC2)c1,16%,·,12%
COc1ccc(OC)c(C2C(C(=O)Nc3ccc(C)cc3C)=C(C)Nc3c(C(=O)Nc4ccc(F)cc4)cnn32)c1 (stereo not drawn),·,4%,-4%
COc1ccc(CCn2c3c(c(=O)[nH]c2=O)C(NC(=O)c2ccc(C(C)(C)C)cc2)(C(F)(F)F)C(=O)N3)cc1OC (stereo not drawn),·,?,-3%
CCN(CC)S(=O)(=O)c1nnc(NC(=O)COc2ccc(Cl)cc2)s1,·,-2%,5%
CCc1ccc(CN(Cc2ccco2)C(=O)COc2ccc(Cl)cc2C)cc1,·,0%,5%
CSc1nc(C)cc(Nc2c(C)cc(C)cc2C)n1,·,-2%,13%
Cn1c(SCC(=O)c2ccc(-c3ccccc3)cc2)nnc1-c1ccco1,-49%,6.3µM*,?
CCCN1CCC(=O)N([C@H](CSc2ccccc2)c2ccccc2)CC1,124%,40µM*,-4%
O=C(COc1ccccc1)N(Cc1cccnc1)c1nc2c(F)cc(F)cc2s1,·,-1%,1%
Cc1ccc(-n2c(C)cc(/C=C3/C(=O)NC(=O)N(Cc4ccco4)C3=O)c2C)cc1,-56%,-33%,?
Cc1cccc(C(=O)NNS(=O)(=O)c2ccc(F)cc2)c1,-20%,-4%,-14%
SMILES,AmpC no deterg,Sm TGR block,AmpC detergent
COc1ccc(OC)c(N2C(=O)NC(=O)/C(=C/c3ccc([N+](=O)[O-])s3)C2=O)c1,-26%,4µM*,5%
Cn1cnc([N+](=O)[O-])c1S(=O)(=O)c1cccc(Cl)c1,-31%,0.28µM*,?
Cc1ccccc1C(=O)NNC1CC(=O)N(c2ccc3c(c2)OCCO3)C1=O (stereo not drawn),-18%,3%,?
Cc1ccc(OCC(=O)Nc2ccc3nc(SCC(=O)Nc4ccc(C)cc4C)sc3c2)cc1,·,0%,26%
CCN(CC)S(=O)(=O)c1cc(NC(=O)CN2C(=O)NC(C)(c3ccccc3)C2=O)ccc1C (stereo not drawn),10%,10%,-1%
O=C(Nc1ccc(Cl)cc1)NC1CCCCC1Cc1ccco1 (stereo not drawn),-1%,-13%,?
O=C(OCc1cc(=O)n2c(n1)sc1ccccc12)c1ccc(O)cc1,-29%,-2%,-10%
O=S(=O)(NCC(c1ccco1)N1CCN(c2ccccc2F)CC1)c1ccccc1 (stereo not drawn),-21%,-2%,2%
CN(C)c1ccc(-c2nc3ccccc3n2C)cc1,-21%,?,-15%
